Source: article PMC4336329 (PLoS ONE, 2015)
In all, about 310,000 compounds went through this assay and about 14,000 (4.5%) showed an effect of 50% or more. Effects have a minus sign here. This is one part of a sample in which strong results are shown more often than they occur.

biological target: human ether-à-go-go-related gene (hERG) potassium channel (human, UniProt Q12809); experiment: primary screen, population patch clamp on CHO cells stably expressing hERG; higher = less effect of the substance
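Note: peak tail current of the secondary pulse compared with the same well before compound.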

human ether-à-go-go-related gene (hERG) potassium channel, sequence (Q12809 whole entry, looked up): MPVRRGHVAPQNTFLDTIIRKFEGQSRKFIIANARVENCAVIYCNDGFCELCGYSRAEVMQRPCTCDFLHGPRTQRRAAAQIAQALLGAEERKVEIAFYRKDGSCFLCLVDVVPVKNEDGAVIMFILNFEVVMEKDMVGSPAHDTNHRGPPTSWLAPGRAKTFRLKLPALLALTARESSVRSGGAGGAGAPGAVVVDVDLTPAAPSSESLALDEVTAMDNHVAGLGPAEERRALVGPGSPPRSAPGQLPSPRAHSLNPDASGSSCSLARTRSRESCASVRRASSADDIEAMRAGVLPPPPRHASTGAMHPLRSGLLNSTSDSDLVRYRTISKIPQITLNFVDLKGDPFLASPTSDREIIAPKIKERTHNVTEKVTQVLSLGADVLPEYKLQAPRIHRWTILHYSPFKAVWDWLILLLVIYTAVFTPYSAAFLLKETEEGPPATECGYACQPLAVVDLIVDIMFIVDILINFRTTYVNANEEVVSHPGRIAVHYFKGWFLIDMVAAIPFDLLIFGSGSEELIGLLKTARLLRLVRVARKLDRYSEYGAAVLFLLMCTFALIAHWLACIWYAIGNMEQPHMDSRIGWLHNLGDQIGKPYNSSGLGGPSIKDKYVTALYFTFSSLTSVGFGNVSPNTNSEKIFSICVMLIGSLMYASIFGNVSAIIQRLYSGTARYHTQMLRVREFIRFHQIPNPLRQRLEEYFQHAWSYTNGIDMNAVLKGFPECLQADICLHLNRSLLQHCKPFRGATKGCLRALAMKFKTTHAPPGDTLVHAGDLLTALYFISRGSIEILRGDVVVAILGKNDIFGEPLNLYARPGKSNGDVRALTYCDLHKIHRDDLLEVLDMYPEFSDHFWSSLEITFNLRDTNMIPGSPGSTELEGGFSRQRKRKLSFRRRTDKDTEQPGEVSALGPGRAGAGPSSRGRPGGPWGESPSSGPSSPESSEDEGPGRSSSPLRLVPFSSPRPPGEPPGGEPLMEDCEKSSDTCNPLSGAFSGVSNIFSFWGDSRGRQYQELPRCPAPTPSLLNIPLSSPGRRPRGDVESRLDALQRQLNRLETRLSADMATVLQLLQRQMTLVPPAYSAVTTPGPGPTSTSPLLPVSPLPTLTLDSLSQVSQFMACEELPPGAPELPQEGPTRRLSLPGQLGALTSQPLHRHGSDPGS

SMILES	hERG current change (%, negative = inhibition) at 10uM
COc1ccccc1C(=O)N/C(=C\c1cn(S(=O)(=O)N(C)C)c2ccccc12)C(=O)NCCCN1CCOCC1	-7.58%
Cc1ccc(C(=O)OCC(=O)Nc2cc(S(C)(=O)=O)ccc2Cl)cc1S(=O)(=O)N1CCCCC1	-26.9%
CC(=O)NC(Cc1ccc(F)cc1)C(=O)NC1CCN(c2nnnn2-c2ccccc2)CC1 (centres unmarked)	-41%
CN1CCCN(C(=O)/C=C/c2ccc(F)cc2)CC1	-23.7%
CSc1ccc(/C=C(\NC(=O)c2ccco2)C(=O)N2CCCCC2)cc1	-29.6%
CN(c1ccccc1)c1nc(N2CCCC2)nc(-n2ccnc2)n1	-19.5%
Cc1cc(/C=N/O)c(C)n1-c1ccc(Br)cc1	-34.2%
CCN(C(=O)COC(=O)c1ccc(OC)c(S(=O)(=O)N(C)Cc2ccccc2)c1)C1CCS(=O)(=O)C1 (centres unmarked)	-30.9%
CCN(CC)C(=O)CSc1ncnc2c1cnn2-c1ccccc1	-14.2%
Cc1cc(-c2ccc(C)c(S(=O)(=O)NCc3ccc(Br)cc3)c2)on1	-31%
Cl.O=C(c1ccccc1)C(CCC(CN1CCOCC1)C(=O)c1ccccc1)CN1CCOCC1 (centres unmarked)	-7.92%
CCCn1c(=O)n(C)c(=O)c2c(SCC(=O)NC34CC5CC(CC(C5)C3)C4)nc(CC(C)C)nc21	8.5%
CN1CCC(Oc2ccccc2Sc2ccccc2)CC1.O=C(O)C(=O)O	-64.5%
O=C(c1nn(Cc2ccccc2)c(=O)c2ccccc12)N1CCc2ccccc2C1	-29%
Cc1ccc(NC(=O)CSc2nc(=O)cc(N)n2-c2ccccc2)cc1	20.3%
COc1ccc(C(=O)NCCCNC(=O)c2ccccn2)cc1	10.8%
CN(Cc1ccccc1)c1nc2c(c(=O)n(C)c(=O)n2C)n1CCSc1ncccn1	-13.7%
COC(=O)C(Cc1c[nH]c2ccccc12)NC(=O)c1cncc(Br)c1 (centres unmarked)	1.85%
Cc1cccc(NC(=O)C2CCN(C(=O)c3ccccc3C)CC2)n1	-17.6%
CCN(CC)CCCN(C(=O)c1ccc(F)cc1)c1nc(-c2ccc(OC)cc2)cs1	-75.1%
Cc1cccc(NS(=O)(=O)c2cccc(C(=O)N3CCN(c4ccccn4)CC3)c2)c1	-22.7%
CCCCSc1cc(C)nc(N)n1	-1.73%

SMILES	hERG current change (%, negative = inhibition) at 10uM
Cc1nc2cc(F)ccc2n1C1CCN(Cc2nnnn2CCc2ccccc2)CC1.Cl	-65.7%
Cc1cccc(-n2nc3c([n+]2[O-])CCc2nonc2-3)c1C	11.4%
S=C(Nc1ccc2nc(-c3ccccn3)c(-c3ccccn3)nc2c1)N1CCCCCC1	-15.6%
COc1cccc(N2CCN(C(=O)C3CCCN(c4ncnc5c4nc4n5CCCCC4)C3)CC2)c1 (centres unmarked)	-81.7%
Cc1nc(Sc2nnnn2-c2ccccc2)c(C#N)c(C)c1C	-21.3%
CCC(=O)c1ccc(OCC(O)CN2CCN(c3cccc(C(F)(F)F)c3)CC2)cc1 (centres unmarked)	-55.2%
O=C(O)c1cccc(NC2=Nc3cccc4cccc2c34)c1	14.3%
COc1ccccc1NC(=S)NC(=O)C(C)(C)C	-9.31%
CN(CC(=O)Nc1ccc(Cl)c(C(F)(F)F)c1)C(=O)/C=C/c1ccco1	5.99%
Cn1nccc1C(=O)N1CCc2c([nH]c3ccccc23)C1c1ccc(F)cc1 (centres unmarked)	-19.4%
Cc1c(NC(=O)Cn2cc([N+](=O)[O-])cn2)c(=O)n(-c2ccccc2)n1C	11.7%
Cc1cc(C)nc(SCc2cc(=O)c(OC(=O)c3cccc([N+](=O)[O-])c3)co2)n1	-32.5%
CCNC(=S)N(CCc1cccc(C)c1)Cc1cc2cc(OC)c(OC)cc2[nH]c1=O	-22.4%
CN1C[C@H](CNC(=O)OCc2ccccc2)C[C@@H]2c3cccc4c3c(cn4C)C[C@H]21	-61.9%
CC(C)(O)C#Cc1ccc(C(=O)N2CCN(c3ccc(F)cc3)CC2)cc1	-11.4%
CC(NC(=O)Cn1nc(-c2ccccc2)ccc1=O)c1ccccc1 (centres unmarked)	-13.4%
Cc1cccc(NC(=O)CCc2nnc3ccc(NCc4ccco4)nn23)n1	6.78%
Cc1ccc2c(CC(=O)Nc3cccc(S(=O)(=O)N4CCOCC4)c3)coc2c1	-51.4%
CC(C)(C)NC(=O)NC(=O)CN1CCN(Cc2ccccc2)CC1	-1.77%
CCCN1CCC(NC(=S)Nc2ccc(S(N)(=O)=O)cc2)CC1	10.7%
COc1cc(OC)c(OC)cc1CNCCc1ccc(OC)c(OC)c1	-6.55%
Cc1ccccc1-n1c(-c2ccc([N+](=O)[O-])cc2)nc2ccccc2c1=O	-0.532%

SMILES	hERG current change (%, negative = inhibition) at 10uM
O=C(CSc1nc2ccccc2c(=O)n1Cc1ccco1)NCc1ccccc1	-29.3%
COc1ccc(C(=O)NC2CC2)cc1OC1CCN(Cc2ccc(F)cc2Cl)CC1	-70.9%
CCCCn1nnc(NC(=S)NC(=O)c2cccs2)n1	9.16%
Cl.c1ccc2c3c([nH]c2c1)C1(CCCCC1)NCC3	2.11%
[Br-].c1ccc(-c2c[n+]3c(n2-c2ccccc2)SCC3)cc1	-28.4%
COc1ccc(OCCSc2ncc(CO)n2C)cc1	12.4%
CCCC(=O)Nc1cccc(NC(=O)c2ccc([N+](=O)[O-])cc2Cl)c1	-14.5%
COc1cc(-c2nnc(-c3ccncc3)o2)ccc1OCc1ccccc1	4.05%
Cc1cc(C(=O)OCC(=O)Nc2cccc(S(=O)(=O)N3CCOCC3)c2)c(C)o1	-19.6%
COC(=O)c1ccc(CN2CCCC(CO)(Cc3ccccc3F)C2)cc1 (centres unmarked)	-32.7%
CC1CN(S(=O)(=O)c2ccc(C(=O)N(CCCN(C)C)c3nc4cc5c(cc4s3)OCCO5)cc2)CC(C)O1.Cl (centres unmarked)	-28.8%
CC1CC(C)CN(C(=O)CNS(=O)(=O)c2ccc(Br)s2)C1 (centres unmarked)	-1.92%
CN(C)S(=O)(=O)c1ccc2nnn(OCC(=O)NC34CC5CC(CC(C5)C3)C4)c2c1	-51.7%
CCCCCn1c(=NC(=O)c2ccco2)c(C(=O)OCC)cc2c(=O)n3ccccc3nc21	-73.5%
Cc1cc(Cl)ccc1OCCCC(=O)N/N=C/c1cccc([N+](=O)[O-])c1	22.2%
CCOc1ccc(C(=O)Nc2ccccc2C#N)cc1[N+](=O)[O-]	-55.6%
CC(=O)N1c2ccc(S(=O)(=O)NC(CC(=O)O)c3ccc(Br)cc3)cc2CC1C (centres unmarked)	22.3%
COc1cc(C(=O)N2CCN(C(=O)c3cc(-c4ccccc4)n[nH]3)CC2)cc(OC)c1OC	-77.6%
Cc1ccc(C(=O)COC(=O)CCC(=O)NC2CCCCC2)cc1C	14.8%
O=C1c2ccccc2C(=O)C1c1ccccn1	6.76%
COc1ccccc1Nc1nc(N)nc(CSC(=S)N2CCCCC2C)n1 (centres unmarked)	-5.64%
COC(=O)C(C(=O)OC)=C(/C=C/C=C/N(C)C)N(C)C	13.9%

SMILES	hERG current change (%, negative = inhibition) at 10uM
Cc1ccc(SCC(=O)OCC(=O)N(CC(C)C)C2CCS(=O)(=O)C2)cc1C (centres unmarked)	-4.29%
Cc1cc(C)n(-c2nnc(C)n2NS(C)(=O)=O)n1	14.6%
COc1ccc(C(=O)N/C(=C/c2cccs2)C(=O)NCCCn2ccnc2)cc1OC	-7.14%
O=C(O)CC12C[C@H]3C[C@@H](C1)CC(n1ncc(N4CCN(c5ccccc5)CC4)c(Cl)c1=O)(C3)C2	6.36%
C/C(=N\NC(=O)CN1CCN(c2ccc(F)cc2)CC1)c1ccco1	-30.3%
Oc1ccc(N=Nc2ccc3c(c2)OCCO3)c(O)c1	22.6%
COc1ccc(OC)c(S(=O)(=O)NCC(c2ccc(F)cc2)N2CCN(C)CC2)c1 (centres unmarked)	-33.8%
CC(C)OC(=O)CC(=O)CSc1nc2c(c(-c3cccs3)c1C#N)CCC2	-8.89%
COc1ccc2nc(C)cc(Nc3ccc(N4CCN(C)CC4)cc3)c2c1	-1.75%
COC(=O)c1c(NC(=O)CSc2nnc(-c3cccnc3)n2Cc2ccco2)sc(C)c1C	-59.3%
O=C(Nc1ccc([N+](=O)[O-])cc1)c1nc[nH]c1C(=O)NC1CCCCC1	16.2%
COc1cc(NC2c3ncccc3C(=O)N2Cc2ccco2)cc(OC)c1 (centres unmarked)	-0.0378%
COc1ccc(-n2c(CN3CCN(c4ccccn4)CC3)nc3ccc([N+](=O)[O-])cc3c2=O)c(OC)c1	-55.5%
COc1ccc(NC(=O)CN2CCN(S(=O)(=O)c3ccc(C(C)C)cc3)CC2)cc1OC	-66.5%
CCCNC(=O)C1(CC2CC(c3ccccc3)=NO2)CCN(C(=O)CCCCCBr)CC1 (centres unmarked)	-50%
Cc1oc(C2CC2)cc1C(=O)O	-9.52%
O=c1[nH]c(/C=C/c2ccc3c(c2)OCO3)c([N+](=O)[O-])c(=O)[nH]1	45.8%
COc1ccc(CN2CCN(Cc3ccc(CO)o3)CC2CCO)cc1C (centres unmarked)	-8.64%
CCCNC(=O)c1cccc(NC(=O)C(C)C)c1	-25.4%
O=C(COC(=O)c1cc([N+](=O)[O-])ccc1N1CCOCC1)NCCc1ccccc1	-45.4%
